± gives the standard deviation of the averaged measurements.

This experiment relates to AEK1 (Tb927.3.2440). The experiment is described as follows: percent reduction in TR-FRET probe signal relative to DMSO control; higher = stronger displacement of ATP-site probe (binding). Conditions: 1 µM; incubation time 1 h. (In general: In TR-FRET formats the signal depends on donor and acceptor labels being close together.)
On to `C=CC(=O)Nc1ccc2ncnc(Nc3cccc(Br)c3)c2c1`, for which the “percent reduction in TR-FRET probe signal” value (shortened to “percent reduction”) came out at 12 ± 5.5%.
With `Cl.Cl.O=S(=O)(NCCNC/C=C/c1ccc(Br)cc1)c1cccc2cnccc12`, the “percent reduction” value turned out to be 9.74 ± 13%.
For `Cc1ccc(C(=O)Nc2cccc(C(F)(F)F)c2)cc1Nc1nc(-c2cccnc2)nc2c1cnn2C`, the “percent reduction” value was determined as 1 ± 8.4%.
Next, `NC(=O)c1cccc(-c2cc(Nc3ccc(OC(F)(F)F)cc3)ncn2)c1`: -4.38 ± 9.6%.
In the case of `Cc1cc(Nc2cc(N3CCN(C)CC3)nc(/C=C/c3ccccc3)n2)n[nH]1`, the “percent reduction” value worked out at 20.9 ± 12%.
In the case of `Nc1cccc(-c2cc3c(Oc4cccc(O)c4)ncnc3[nH]2)c1`, the “percent reduction” value came out at 18.7 ± 22%.
Next, `COc1cc2ncnc(Nc3ccc(F)c(Cl)c3)c2cc1OCCCN1CCOCC1` [Gefitinib (ZD1839)]: 5.46 ± 21%.
For the molecule `Cn1ncc(Cl)c1-c1cc(C(=O)N[C@H](CN)Cc2ccc(F)c(F)c2)oc1Cl`, the “percent reduction” value stood at 33.2 ± 9.4%.
Consider `COc1ncc(-c2ccc3nccc(-c4ccnnc4)c3c2)cc1NS(=O)(=O)c1ccc(F)cc1F`, for which the “percent reduction” value came out at 3.02 ± 16%.
As for `CNC(=O)c1ccccc1Sc1ccc2c(/C=C/c3ccccn3)n[nH]c2c1` [Axitinib], the “percent reduction” value was 52.4 ± 18%.
Next, `Cc1c[nH]c2nc(Nc3ccc(N4CCN(C)CC4)c(F)c3)nc(-c3cccc(CC#N)c3)c12`: 56.3 ± 2%.
To `CS(=O)(=O)CCNCc1ccc(-c2ccc3ncnc(Nc4ccc(OCc5cccc(F)c5)c(Cl)c4)c3c2)o1` [Lapatinib] belongs 6.42 ± 9.8%.
To `COc1cc(Nc2nc3ccccc3nc2NS(=O)(=O)c2ccc(NC(=O)c3ccc(C)c(OC)c3)cc2)cc(OC)c1` belongs 18.9 ± 14%.

The values above are taken from the supplement of paper PMC10720658.
